Several values for one entry are separate records, joined by “and”; a condition that tells them apart may be missing. Equal entries are not always repeated. Inconclusive results are not listed. More than one record can exist for a structure, and the calls need not agree. Activity calls are given as the source filed them. Rule for the calls: active = hit-call score of the fitted dose curve at least 0.9, where 1 is the maximum; inconclusive = response in the unintended direction; inactive = score below 0.9.
Tests used:
[1] = ATG_M_06_XSP2: Attagene TRANS-FACTORIAL Multi-Species (XSP2) HepG2 Assay for M06 Transcription Factor (Internal Marker) (AID 2283811);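 note: internal background marker reporter mRNA measured by RT-PCR and capillary electrophoresis; hits are increases in signal above the DMSO baseline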
Method in brief: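 HepG2 cells transiently transfected with GAL4-UAS multi-reporter constructs, dosed 24 h with 3 nM 6-alpha-fluorotestosterone plus 1.5 nM norgestrel present to stimulate androgen receptor. Reporter mRNA quantified by RT-PCR, 6-FAM labelling, HpaI digestion and capillary electrophoresis; gain-of-signal fitted versus DMSO baseline.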

[2] = test system: turtle Estrogen Receptor (ERa), gene 101933533; assay: ATG_trERa_XSP2: Attagene TRANS-FACTORIAL Multi-Species (XSP2) HepG2 Assay for turtle Estrogen Receptor (ERa) (AID 2283812);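 note: human HepG2 liver cells transiently expressing turtle ERa-Gal4 chimeric receptor; actives raise reporter signal above DMSO so AC50 reflects agonist activity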
Method in brief: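 HepG2 cells transiently transfected with GAL4-UAS reporter units expressing turtle ERa-Gal4 chimera. Reporter mRNA measured after 24 h dosing by RT-PCR, fluorescent labelling and capillary electrophoresis; gain of signal fitted versus DMSO.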

[3] = biological target: GAL4 Transcription Factor (Internal Marker), GAL4 (gene 855828) (UniProt P04386); assay: ATG_GAL4_XSP2: Attagene TRANS-FACTORIAL Multi-Species (XSP2) HepG2 Assay for GAL4 Transcription Factor (Internal Marker) (AID 2283814);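 note: GAL4 reporter mRNA background control in MRTU transfected cells not a receptor target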
Sequence of GAL4 Transcription Factor (Internal Marker), GAL4 (gene 855828) (P04386 whole entry, looked up, the tested form may be a part): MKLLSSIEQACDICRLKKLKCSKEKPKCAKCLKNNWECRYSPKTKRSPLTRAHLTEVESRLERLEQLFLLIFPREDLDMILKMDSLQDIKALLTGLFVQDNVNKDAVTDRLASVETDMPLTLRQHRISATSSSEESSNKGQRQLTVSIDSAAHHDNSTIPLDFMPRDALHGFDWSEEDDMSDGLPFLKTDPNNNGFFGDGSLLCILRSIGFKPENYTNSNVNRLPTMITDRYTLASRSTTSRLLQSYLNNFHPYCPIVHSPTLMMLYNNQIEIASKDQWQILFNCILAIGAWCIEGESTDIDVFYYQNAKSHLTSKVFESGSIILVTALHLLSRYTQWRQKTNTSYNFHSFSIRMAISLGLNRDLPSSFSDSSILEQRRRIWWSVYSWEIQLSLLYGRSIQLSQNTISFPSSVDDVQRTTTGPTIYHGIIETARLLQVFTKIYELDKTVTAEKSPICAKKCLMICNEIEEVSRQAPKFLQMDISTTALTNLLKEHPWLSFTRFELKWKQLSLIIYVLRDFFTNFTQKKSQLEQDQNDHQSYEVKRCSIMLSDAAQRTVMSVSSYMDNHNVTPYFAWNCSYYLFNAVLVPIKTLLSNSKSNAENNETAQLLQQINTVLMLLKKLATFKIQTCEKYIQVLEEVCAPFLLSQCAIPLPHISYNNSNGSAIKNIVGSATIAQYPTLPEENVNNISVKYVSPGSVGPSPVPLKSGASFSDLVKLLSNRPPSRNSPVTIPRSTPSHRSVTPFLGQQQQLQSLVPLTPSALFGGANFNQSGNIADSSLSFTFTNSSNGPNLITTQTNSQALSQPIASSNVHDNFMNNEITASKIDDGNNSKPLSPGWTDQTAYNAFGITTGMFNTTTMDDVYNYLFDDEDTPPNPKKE
Method in brief: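 HepG2 cells transiently transfected with GAL4-UAS reporter units, stimulated with 3 nM 6-alpha-fluorotestosterone plus 1.5 nM norgestrel, dosed 24 h. Reporter mRNA by RT-PCR/capillary electrophoresis; gain-of-signal fit versus DMSO, background control.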

[4] = biological target: zebrafish Estrogen Receptor (ER1), esr1 (gene 259252) (UniProt P57717); assay: ATG_zfER1_XSP2: Attagene TRANS-FACTORIAL Multi-Species (XSP2) HepG2 Assay for zebrafish Estrogen Receptor (ER1) (AID 2283816)
Sequence of zebrafish Estrogen Receptor (ER1), esr1 (gene 259252) (P57717 whole entry, looked up, the tested form may be a part): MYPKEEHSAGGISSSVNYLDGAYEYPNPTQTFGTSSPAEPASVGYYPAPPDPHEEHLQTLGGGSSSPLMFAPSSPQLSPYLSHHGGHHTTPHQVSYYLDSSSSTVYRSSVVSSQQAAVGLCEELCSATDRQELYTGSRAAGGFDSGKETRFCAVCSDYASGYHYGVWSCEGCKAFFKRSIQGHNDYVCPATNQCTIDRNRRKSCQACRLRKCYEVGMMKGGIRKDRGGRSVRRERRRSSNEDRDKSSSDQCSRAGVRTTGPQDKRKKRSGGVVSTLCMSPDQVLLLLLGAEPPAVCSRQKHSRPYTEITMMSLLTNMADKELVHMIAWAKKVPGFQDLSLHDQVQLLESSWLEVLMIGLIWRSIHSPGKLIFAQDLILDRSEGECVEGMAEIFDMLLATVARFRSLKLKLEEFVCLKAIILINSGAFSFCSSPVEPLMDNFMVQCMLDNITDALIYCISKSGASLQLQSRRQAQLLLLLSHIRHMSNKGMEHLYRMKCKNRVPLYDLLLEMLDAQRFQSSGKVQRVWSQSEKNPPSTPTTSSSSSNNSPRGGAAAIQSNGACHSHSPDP
Method in brief: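 HepG2 cells transiently transfected with a GAL4-UAS reporter and a chimeric zebrafish ER1-Gal4 construct, dosed 24 h. Reporter mRNA quantified by RT-PCR, labelling, HpaI digestion and capillary electrophoresis, relative to DMSO.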

[5] = biological target: chicken Estrogen Receptor (ERa), ESR1 (gene 396099) (UniProt P06212); assay: ATG_chERa_XSP2: Attagene TRANS-FACTORIAL Multi-Species (XSP2) HepG2 Assay for chicken Estrogen Receptor (ERa) (AID 2283817);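 note: actives raise reporter signal above DMSO so AC50 reflects ER activation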
Sequence of chicken Estrogen Receptor (ERa), ESR1 (gene 396099) (P06212 whole entry, looked up, the tested form may be a part): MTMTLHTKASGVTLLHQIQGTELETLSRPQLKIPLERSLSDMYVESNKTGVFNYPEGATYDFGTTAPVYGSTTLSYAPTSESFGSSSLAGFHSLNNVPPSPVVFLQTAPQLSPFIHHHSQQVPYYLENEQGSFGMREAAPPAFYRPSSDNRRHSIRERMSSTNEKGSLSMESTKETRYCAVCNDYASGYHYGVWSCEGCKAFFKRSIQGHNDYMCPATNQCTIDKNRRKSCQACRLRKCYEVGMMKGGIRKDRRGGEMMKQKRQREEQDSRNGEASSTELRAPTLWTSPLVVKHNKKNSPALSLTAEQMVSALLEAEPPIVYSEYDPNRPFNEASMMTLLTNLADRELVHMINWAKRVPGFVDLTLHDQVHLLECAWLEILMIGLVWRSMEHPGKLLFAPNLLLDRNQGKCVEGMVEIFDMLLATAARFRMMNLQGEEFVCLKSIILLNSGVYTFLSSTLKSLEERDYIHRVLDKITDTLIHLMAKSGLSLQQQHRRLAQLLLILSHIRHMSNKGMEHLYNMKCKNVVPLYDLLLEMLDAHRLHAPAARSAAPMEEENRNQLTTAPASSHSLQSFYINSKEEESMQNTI
Method in brief: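 HepG2 cells transiently transfected with multiplexed GAL4-UAS reporter units expressing chimeric chicken ERa-Gal4; 24 h compound exposure. Reporter mRNA measured by RT-PCR with 6-FAM labelling, HpaI digestion and capillary electrophoresis; gain-of-signal fitted versus DMSO.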

[6] = test system: zebrafish Estrogen Receptor (ER2a), gene 317734; assay: ATG_zfER2a_XSP2: Attagene TRANS-FACTORIAL Multi-Species (XSP2) HepG2 Assay for zebrafish Estrogen Receptor (ER2a) (AID 2283818);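 note: hits raise reporter mRNA so AC50 reflects activation of zebrafish ER2a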
Method in brief: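 HepG2 cells transiently transfected with GAL4-UAS reporter units and chimeric zebrafish ER2a-Gal4, exposed 24 h; medium contains 3 nM 6-alpha-fluorotestosterone and 1.5 nM norgestrel. Reporter mRNA quantified by RT-PCR, HpaI digestion, capillary electrophoresis; gain versus DMSO.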

[7] = test system: frog Estrogen Receptor (ER), gene 398734; assay: ATG_frER1_XSP2: Attagene TRANS-FACTORIAL Multi-Species (XSP2) HepG2 Assay for frog Estrogen Receptor (ER) (AID 2283821);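 note: hits raise reporter mRNA above DMSO baseline so potency means agonist or activator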
Method in brief: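 HepG2, transient MRTU transfection, chimeric NR-GAL4/UAS reporters; 24 h compound exposure, 24-well. Readout: reporter mRNA via RT-PCR + capillary electrophoresis, fluorescence. Positive fit vs DMSO baseline.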

[8] = test system: zebrafish Estrogen Receptor (ER2b), gene 317733; assay: ATG_zfER2b_XSP2: Attagene TRANS-FACTORIAL Multi-Species (XSP2) HepG2 Assay for zebrafish Estrogen Receptor (ER2b) (AID 2283823);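 note: fitted upward as reporter gain over DMSO so potency reflects activation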
Method in brief: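 Reporter transcripts quantified by RT-PCR, fluorescent labelling and capillary electrophoresis after 24 h dosing of transfected HepG2 expressing zebrafish ER2b-GAL4 fusion. Medium contained 3 nM 6-alpha-fluorotestosterone plus 1.5 nM norgestrel; DMSO baseline.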

[9] = biological target: Estrogen receptor (Homo sapiens) (UniProt P03372); assay: ATG_hERa_XSP2: Attagene TRANS-FACTORIAL Multi-Species (XSP2) HepG2 Assay for human Estrogen Receptor (ERa) (AID 2283827)
Sequence of Estrogen receptor (Homo sapiens) (P03372 whole entry, looked up, the tested form may be a part): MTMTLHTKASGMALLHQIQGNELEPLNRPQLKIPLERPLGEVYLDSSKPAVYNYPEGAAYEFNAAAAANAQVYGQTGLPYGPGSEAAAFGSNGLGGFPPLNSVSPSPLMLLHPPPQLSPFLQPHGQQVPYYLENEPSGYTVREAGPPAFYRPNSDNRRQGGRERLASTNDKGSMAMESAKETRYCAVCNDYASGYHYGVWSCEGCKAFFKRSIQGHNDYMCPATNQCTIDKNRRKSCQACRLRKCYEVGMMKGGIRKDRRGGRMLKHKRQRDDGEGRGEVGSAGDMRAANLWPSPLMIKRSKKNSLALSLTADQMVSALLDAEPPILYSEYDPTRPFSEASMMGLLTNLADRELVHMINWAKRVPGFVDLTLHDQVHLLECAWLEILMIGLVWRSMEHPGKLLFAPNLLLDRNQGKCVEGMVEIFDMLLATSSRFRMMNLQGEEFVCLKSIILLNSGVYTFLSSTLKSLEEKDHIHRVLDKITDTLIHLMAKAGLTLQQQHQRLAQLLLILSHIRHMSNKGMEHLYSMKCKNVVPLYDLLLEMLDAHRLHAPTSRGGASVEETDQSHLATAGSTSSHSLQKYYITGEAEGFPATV
Method in brief: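 HepG2 cells transiently transfected with multiplexed GAL4-UAS reporters driven by chimeric receptor-Gal4 proteins, dosed 24 h with 3 nM 6-alpha-fluorotestosterone and 1.5 nM norgestrel present. Reporter mRNA by RT-PCR and capillary electrophoresis; gain-of-signal fit versus DMSO.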

[10] = test system: frog Estrogen Receptor (ER2), gene 100174814; assay: ATG_frER2_XSP2: Attagene TRANS-FACTORIAL Multi-Species (XSP2) HepG2 Assay for frog Estrogen Receptor (ER2) (AID 2283828)
Method in brief: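 Human liver HepG2, transient MRTU transfection (TRANS format, exogenous NR–Gal4). 24 h cpd exposure. Total RNA → RT → PCR → FAM label → HpaI cut → CE. Positive direction vs DMSO.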

[11] = biological target: mouse Peroxisome Proliferator-activated Receptor gamma (PPARg), Pparg (gene 19016) (UniProt P37238); assay: ATG_mPPARg_XSP1: Attagene TRANS-FACTORIAL Multi-Species (XSP1) HepG2 Assay for mouse Peroxisome Proliferator-activated Receptor gamma (PPARg) (AID 2283802)
Sequence of mouse Peroxisome Proliferator-activated Receptor gamma (PPARg), Pparg (gene 19016) (P37238 whole entry, looked up, the tested form may be a part): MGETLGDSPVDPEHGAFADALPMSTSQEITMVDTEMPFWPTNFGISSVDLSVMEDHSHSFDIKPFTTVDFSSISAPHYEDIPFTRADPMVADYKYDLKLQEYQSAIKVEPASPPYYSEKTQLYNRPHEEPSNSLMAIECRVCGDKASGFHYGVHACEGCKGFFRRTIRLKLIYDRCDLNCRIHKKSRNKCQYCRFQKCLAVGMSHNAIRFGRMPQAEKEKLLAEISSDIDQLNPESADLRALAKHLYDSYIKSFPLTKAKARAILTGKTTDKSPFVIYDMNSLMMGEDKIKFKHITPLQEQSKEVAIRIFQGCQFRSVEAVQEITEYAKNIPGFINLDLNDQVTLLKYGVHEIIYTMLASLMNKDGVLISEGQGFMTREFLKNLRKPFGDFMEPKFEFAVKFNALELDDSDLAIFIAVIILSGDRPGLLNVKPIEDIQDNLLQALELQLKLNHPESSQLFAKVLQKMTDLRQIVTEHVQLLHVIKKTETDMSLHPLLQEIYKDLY
Method in brief: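 HepG2 cells transiently transfected with GAL4-UAS reporter units driven by mouse PPARg–GAL4 chimera; 3 nM 6-alpha-fluorotestosterone present. After 24 h dosing, reporter mRNA quantified by RT-PCR, fluorescent labelling and capillary electrophoresis; gain of signal versus DMSO.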

[12] = biological target: Nuclear receptor subfamily 1 group I member 2 (Mus musculus) (UniProt O54915); assay: ATG_mPXR_XSP1: Attagene TRANS-FACTORIAL Multi-Species (XSP1) HepG2 Assay for mouse Pregnane X Receptor (PXR) (AID 2283803)
Sequence of Nuclear receptor subfamily 1 group I member 2 (Mus musculus) (O54915 whole entry, looked up, the tested form may be a part): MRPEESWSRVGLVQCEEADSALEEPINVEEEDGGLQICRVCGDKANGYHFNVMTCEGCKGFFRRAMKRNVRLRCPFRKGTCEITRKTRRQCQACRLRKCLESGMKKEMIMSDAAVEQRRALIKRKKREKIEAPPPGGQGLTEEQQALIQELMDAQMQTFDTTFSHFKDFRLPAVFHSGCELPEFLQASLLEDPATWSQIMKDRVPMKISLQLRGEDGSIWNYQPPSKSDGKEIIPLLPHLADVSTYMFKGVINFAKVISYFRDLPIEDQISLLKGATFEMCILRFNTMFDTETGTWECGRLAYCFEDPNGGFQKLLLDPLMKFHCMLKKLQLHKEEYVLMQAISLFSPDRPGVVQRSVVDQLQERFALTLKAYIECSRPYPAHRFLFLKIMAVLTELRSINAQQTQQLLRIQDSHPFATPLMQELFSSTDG
Method in brief: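 Transiently transfected HepG2 cells expressing a receptor-Gal4 chimera drive a GAL4-UAS reporter; 3 nM 6-alpha-fluorotestosterone included. Reporter mRNA read 24 h post-dose by RT-PCR and capillary electrophoresis; gain of signal relative to DMSO.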

[13] = biological target: frog Thyroid hormone Receptor alpha (TRa), thra-a (gene 397942) (UniProt P15204); assay: ATG_frTRa_XSP1: Attagene TRANS-FACTORIAL Multi-Species (XSP1) HepG2 Assay for frog Thyroid hormone Receptor alpha (TRa) (AID 2283804)
Sequence of frog Thyroid hormone Receptor alpha (TRa), thra-a (gene 397942) (P15204 whole entry, looked up, the tested form may be a part): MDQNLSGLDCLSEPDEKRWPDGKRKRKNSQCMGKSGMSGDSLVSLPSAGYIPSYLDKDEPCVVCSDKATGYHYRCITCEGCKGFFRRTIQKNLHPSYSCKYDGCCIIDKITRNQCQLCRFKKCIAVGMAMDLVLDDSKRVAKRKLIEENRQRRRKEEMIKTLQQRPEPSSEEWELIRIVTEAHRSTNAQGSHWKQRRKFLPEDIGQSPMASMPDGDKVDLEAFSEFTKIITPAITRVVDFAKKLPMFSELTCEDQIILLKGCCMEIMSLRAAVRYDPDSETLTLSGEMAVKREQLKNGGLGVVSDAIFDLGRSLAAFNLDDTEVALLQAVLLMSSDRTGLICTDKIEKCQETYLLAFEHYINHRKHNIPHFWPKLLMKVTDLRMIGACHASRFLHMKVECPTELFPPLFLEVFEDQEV
Method in brief: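 HepG2 cells transiently transfected with frog TRa-GAL4 chimeric reporter units, dosed 24 hr with 3 nM 6-alpha-fluorotestosterone present; reporter mRNA quantified by RT-PCR, fluorescent labelling and capillary electrophoresis, gain of signal versus DMSO.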

[14] = test system: turtle Thyroid Hormone Receptor, alpha (TRa), gene 101949057; assay: ATG_trTRa_XSP1: Attagene TRANS-FACTORIAL Multi-Species (XSP1) HepG2 Assay for turtle Thyroid Hormone Receptor, alpha (TRa) (AID 2283806)
Method in brief: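 HepG2 cells transiently transfected with GAL4-UAS reporter units and chimeric receptor-Gal4 constructs, with 3 nM 6-alpha-fluorotestosterone present. Reporter mRNA was quantified 24 h after dosing by RT-PCR, 6-FAM labelling and capillary electrophoresis; gain of signal versus DMSO.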

[15] = biological target: zebrafish Thyroid Hormone Receptor beta (TRb), thrb (gene 30607) (UniProt Q9PVE4); assay: ATG_zfTRb_XSP1: Attagene TRANS-FACTORIAL Multi-Species (XSP1) HepG2 Assay for zebrafish Thyroid Hormone Receptor beta (TRb) (AID 2283809)
Sequence of zebrafish Thyroid Hormone Receptor beta (TRb), thrb (gene 30607) (Q9PVE4 whole entry, looked up, the tested form may be a part): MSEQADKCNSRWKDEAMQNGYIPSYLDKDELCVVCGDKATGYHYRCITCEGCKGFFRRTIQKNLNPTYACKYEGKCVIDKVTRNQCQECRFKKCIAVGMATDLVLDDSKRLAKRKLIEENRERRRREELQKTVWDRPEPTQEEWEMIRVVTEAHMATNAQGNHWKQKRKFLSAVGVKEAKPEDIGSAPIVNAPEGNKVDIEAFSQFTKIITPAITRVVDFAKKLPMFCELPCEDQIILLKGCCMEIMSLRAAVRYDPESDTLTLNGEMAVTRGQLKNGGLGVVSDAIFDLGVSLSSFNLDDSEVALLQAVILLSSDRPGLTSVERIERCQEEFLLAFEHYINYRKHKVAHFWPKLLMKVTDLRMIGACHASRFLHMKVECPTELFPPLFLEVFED
Method in brief: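 HepG2 cells transiently transfected with multiplexed GAL4-UAS reporter units expressing chimeric zebrafish TRb–Gal4. Dosed 24 h with 3 nM 6-alpha-fluorotestosterone present; reporter mRNA measured by RT-PCR, HpaI digestion and capillary electrophoresis; gain of signal versus DMSO.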

[16] = ATG_XTT_Cytotoxicity_XSP1: Cytotoxicity Assessment in the Attagene TRANS-FACTORIAL Multi-Species (XSP1) HepG2 Assay (AID 2283810)
Method in brief: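 XTT viability readout taken at 24 hours post-dosing in HepG2 liver cells co-treated with 3 nM 6-alpha-fluorotestosterone. Signal loss relative to DMSO controls reflects cytotoxicity.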

[17] = biological target: Estrogen receptor beta (Homo sapiens) (UniProt Q92731); assay: ATG_hERb_XSP2: Attagene TRANS-FACTORIAL Multi-Species (XSP2) HepG2 Assay for human Estrogen Receptor (ERb) (AID 2283813);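 note: actives raise reporter mRNA above DMSO so AC50 reflects agonist induction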
Sequence of Estrogen receptor beta (Homo sapiens) (Q92731 whole entry, looked up, the tested form may be a part): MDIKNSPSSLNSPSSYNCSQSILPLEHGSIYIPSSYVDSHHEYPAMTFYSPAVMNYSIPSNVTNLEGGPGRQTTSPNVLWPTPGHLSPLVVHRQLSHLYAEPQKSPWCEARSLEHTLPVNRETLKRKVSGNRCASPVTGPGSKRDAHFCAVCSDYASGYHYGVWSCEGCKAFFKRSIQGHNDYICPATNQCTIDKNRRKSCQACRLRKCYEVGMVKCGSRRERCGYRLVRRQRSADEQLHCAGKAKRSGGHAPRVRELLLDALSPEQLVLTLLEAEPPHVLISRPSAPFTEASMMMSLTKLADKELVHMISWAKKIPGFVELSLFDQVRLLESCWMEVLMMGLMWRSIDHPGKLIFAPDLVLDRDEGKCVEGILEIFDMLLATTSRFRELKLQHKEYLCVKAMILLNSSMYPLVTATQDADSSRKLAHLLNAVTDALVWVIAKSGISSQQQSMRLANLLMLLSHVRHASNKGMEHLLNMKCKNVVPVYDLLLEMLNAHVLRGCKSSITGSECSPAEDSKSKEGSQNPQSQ
Method in brief: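 HepG2 cells transiently transfected with GAL4-UAS reporter units and chimeric human ERb-Gal4, 24 h exposure. Reporter mRNA quantified by RT-PCR with FAM labelling, HpaI digestion and capillary electrophoresis; gain of signal versus DMSO.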

[18] = test system: chicken Androgen Receptor (AR), gene 422165; assay: ATG_chAR_XSP2: Attagene TRANS-FACTORIAL Multi-Species (XSP2) HepG2 Assay for chicken Androgen Receptor (AR) (AID 2283819);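 note: hits raise reporter mRNA above DMSO so potency is for activation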
Method in brief: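 HepG2 cells transiently transfected with chicken AR–GAL4 chimeric reporter constructs, stimulated with 3 nM 6-alpha-fluorotestosterone plus 1.5 nM norgestrel, dosed 24 h. Reporter mRNA quantified by RT-PCR and capillary electrophoresis; gain of signal fitted versus DMSO.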

[19] = test system: zebrafish Androgen Receptor (AR), gene 100005148; assay: ATG_zfAR_XSP2: Attagene TRANS-FACTORIAL Multi-Species (XSP2) HepG2 Assay for zebrafish Androgen Receptor (AR) (AID 2283825);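 note: hits raise reporter mRNA above DMSO so AC50 reflects agonist-type gain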
Method in brief: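 Zebrafish AR–GAL4 chimera transiently expressed with GAL4-UAS reporter in HepG2 cells, co-stimulated with 3 nM 6-alpha-fluorotestosterone and 1.5 nM norgestrel; 24 h dosing, reporter mRNA read by RT-PCR/capillary electrophoresis versus DMSO.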

[20] = test system: frog Androgen Receptor (AR), gene 399456; assay: ATG_frAR_XSP2: Attagene TRANS-FACTORIAL Multi-Species (XSP2) HepG2 Assay for frog Androgen Receptor (AR) (AID 2283824);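 note: actives raise reporter signal above DMSO so AC50 reflects agonist-like induction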
Method in brief: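 HepG2 cells transiently transfected with GAL4-UAS reporter units and frog (Xenopus laevis) AR-Gal4 chimera; reporter mRNA measured 24 h after dosing by RT-PCR and capillary electrophoresis. Gain of signal fitted relative to DMSO baseline.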

Measured: AC50

CC(=O)C(C)=CC1C(C)=CCCC1(C)C (stereo not drawn)
active: [2] 29.9 µM and 25.5 µM | [4] 34.2 µM | [5] 19.8 µM and 14 µM | [6] 15 µM and 19.8 µM | [7] 27.3 µM and 27.2 µM | [8] 32 µM and 29.8 µM | [9] 19.8 µM and 21.3 µM | [10] 27.7 µM and 14.7 µM
inactive: [1] | [3] | [4]

CC(C)(C)c1cc(O)c(C(C)(C)C)cc1O
active: [11] 100 µM | [8] 49.3 µM
not listed: [3] | [19] | [20]
inactive: all other assays above

C=CCOC(=O)c1ccccc1C(=O)OCC=C
active: [2] 74.3 µM and 100 µM | [5] 62.3 µM | [8] 139 µM and 78.9 µM | [9] 53.5 µM and 100 µM | [10] 51.2 µM
inactive: [1] | [3] | [4] | [5] | [6] | [18] | [7] | [19] | [10]

CCCc1cc(=O)[nH]c(=S)[nH]1
inactive: [4] | [7] | [8] | [20] | [19] | [9]

From PubChem BioAssay (EPA / NIEHS)
